Test results taken from the supplement of paper PMC6555819.

Tests used:
Test in all cases: PBM binding z-score (relative to random genomic background probes); higher = stronger binding; sequences stand for … in GC…GCGATTGACAGCGTAGAATGAAGG
[1] = system: PPARg:RXRa DBDmut IVT, anti-RXR (DBD mutation: RXRa K156A/R161A, NR concentration 270 nM, RXRa partner concentration 90 nM)
In short: (§1)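 Custom Agilent 4×180K protein-binding microarrays carried double-stranded probes, each with a 34-nt variable region. These regions held direct-repeat seeds, single-nucleotide variants, half-site ablations and random human genomic background sequences. Ligand-free nuclear receptor dimers were incubated on the arrays for 1 h, antibodies against each partner (one per run) detected binding, and scanned fluorescence was regression-normalized. Binding z-scores take the random background probes as reference.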

[2] = system: PPARg:RXRa IVT, anti-PPARg (NR concentration 270 nM, RXRa partner concentration 90 nM)
In short: as §1

[3] = system: PPARg DBDmut:RXRa IVT, anti-PPARg (DBD mutation: PPARg1 K132A/R137A, NR concentration 270 nM, RXRa partner concentration 90 nM)
In short: as §1

[4] = system: PPARg DBDmut IVT, anti-PPARg (DBD mutation: PPARg1 K132A/R137A, NR concentration 270 nM)
In short: as §1

[5] = system: PPARg homodimer (NR concentration 180 nM)
In short: as §1

[6] = system: PXR:RXRa (NR concentration 270 nM, RXRa partner concentration 90 nM)
In short: as §1

[7] = system: PXR homodimer (NR concentration 270 nM)
In short: as §1

[8] = system: RARa:RXR (NR concentration 270 nM, RXRa partner concentration 90 nM)
In short: as §1

[9] = system: RARa homodimer (NR concentration 270 nM)
In short: as §1

[10] = system: RARb:RXRa (NR concentration 270 nM, RXRa partner concentration 90 nM)
In short: as §1

[11] = system: RARb homodimer (NR concentration 270 nM)
In short: as §1

[12] = system: RARg:RXRa (NR concentration 270 nM, RXRa partner concentration 90 nM)
In short: as §1

[13] = system: RARg homodimer (NR concentration 270 nM)
In short: as §1

[14] = system: RXRa DBDmut IVT, anti-RXR (DBD mutation: RXRa K156A/R161A, NR concentration 90 nM)
In short: as §1

[15] = system: RXRa homodimer (NR concentration 180 nM)
In short: as §1

[16] = system: THRa:RXRa (NR concentration 90 nM, RXRa partner concentration 90 nM)
In short: as §1

[17] = system: THRa homodimer (NR concentration 90 nM)
In short: as §1

[18] = system: VDR homodimer (NR concentration 270 nM)
In short: as §1

Sequence	PBM binding z-score [1]	PBM binding z-score [2]	PBM binding z-score [3]	PBM binding z-score [4]	PBM binding z-score [5]	PBM binding z-score [6]	PBM binding z-score [7]	PBM binding z-score [8]	PBM binding z-score [9]	PBM binding z-score [10]	PBM binding z-score [11]	PBM binding z-score [12]	PBM binding z-score [13]	PBM binding z-score [14]	PBM binding z-score [15]	PBM binding z-score [16]	PBM binding z-score [17]	PBM binding z-score [18]
ACTCGGAGGACAACGGTCAGAGCTACGCCAGTGA	0.208	0.015	-0.698	-0.749	-0.201	-0.539	-0.446	-0.355	0.128	2	1.51	1.06	2.14	0.0365	-0.0292	0.773	-0.132	-0.272
TCGAGAAGGTTAGTCGGGGCATTCAGCCAACATA	1.32	0.682	-0.513	-0.49	0.545	0.807	0.434	0.664	-0.434	1.36	0.99	0.634	0.546	0.877	0.644	1.79	0.0413	1.2
GCTCGGAGGACAAGGTCAGACCTTTGTCCGTAGA	-0.401	1.17	-0.273	-0.216	0.937	2.18	-0.193	2.61	-0.422	3.67	3.1	3.68	3.51	0.424	3.12	2.94	1.47	0.924
ATATGTAGGTTAGCTGGGGTCGTTCAGACTAGGC	6.38	6.16	1.24	1.41	0.751	4.69	1.3	2.76	0.512	1.51	1.8	1.66	1.15	1.08	2.37	4.63	1.18	2.29
CAAACTAGGTCAAGAGGTCAAAGTGCGCTTCCCG	8.41	8.51	1.86	0.825	5.5	6.13	2.6	7.48	2.21	5.47	5.69	8.27	7.86	3.2	8.67	4.46	2.56	4.83
TCTATTAGTTGAAGGGCAACCCACGAGTCCGTTT	2.65	0.706	0.623	0.929	1.43	1.02	1.09	0.823	1.21	1.65	1.55	0.894	0.882	1.69	0.809	0.474	0.28	1.81
CAAACTCGGTCACCGGAAGGTCAAAGTCCGCATG	4.82	5.21	0.644	0.562	4.4	4.75	1.84	5.66	1.31	4.61	5.22	6.88	6.29	1.12	4.82	3.44	1.59	2.65
ATATGTAGGTTACATCCGGCTCATTCAGGCTATG	7.66	6.94	2.85	2.21	0.844	0.18	0.0469	0.506	0.258	1.07	0.467	0.906	1.15	0.846	0.829	1.09	0.4	0.27
CCAACTGGGGCAAAGGTTACCATACTCAGTACGA	6.6	6.7	0.471	-0.285	1.54	2.39	0.017	4.34	0.873	2.65	2.56	3.77	2.06	0.365	4.41	1.84	0.0572	0.0335
CGACCAAGGTCAATGCTAGGTCAGTGAAAGCATT	3.29	3.59	-0.925	-0.0967	4.22	4.59	0.845	5.71	0.803	5.03	4.82	7.46	6.84	3.44	5.73	4.18	2.25	2.89
ATAACGAGGGCAATGAGTTGATAGCACGGGTGGC	3.37	2.77	1.02	0.667	0.411	2	5.03	0.222	-0.438	2.02	0.877	1.46	1.73	1.84	1.07	0.969	-0.389	3.01
ATCTCTAGGTAACAAGTTCAGCGAAAGAGAGGAC	3.7	2.88	1.31	2.15	1.32	1.9	1.83	1.15	1.27	1.81	2.17	2.04	1.72	0.87	1.27	1.74	0.96	3
GATTGTAGATCAAGGTTAAGAAAGACTAAGCTAA	1.55	1.67	-0.436	-0.166	-0.088	0.443	-0.271	0.732	-0.134	0.406	-0.213	0.14	0.339	-0.224	0.781	0.867	-0.616	-0.0253
GCAGACAGCTGAAACGCAGGTAACTCAGGGTGGC	-0.593	-0.619	-0.401	-0.834	-1.24	-0.942	-0.526	-0.648	-0.637	-0.402	-0.98	-0.584	-0.685	-0.772	-0.453	0.284	-0.483	-1.05
TCTGCTAGGTCAGTTGGTTAGCTAACGAGCTGCC	2.45	2.82	-0.493	-0.0218	-0.654	0.251	-0.819	0.432	-1.34	3.29	2.11	2.15	2.76	0.517	0.728	1.15	-0.142	-0.573
ATCGAAAGGTCGATGAGGTGAGTATACACCGTTT	0.00502	1.61	1.01	0.136	1.49	2.58	1.07	2.98	0.305	3.37	2.52	3.5	3.32	0.841	3.56	3.75	0.943	1.17
CGACCAAGGTCAAGGTCAGTGAAAGAGACTCGAA	3.29	4.75	0.143	-0.162	3.87	4.59	0.777	4.89	1.42	5.78	4.91	6.66	7.49	3.4	6.54	4.31	2.79	2.52
TGAATGAGCTTAAAGATCAGGGAACGTGGCGTCG	-0.909	-0.722	-0.0715	-0.43	-0.49	-0.508	-0.697	-0.284	-0.372	-0.351	-0.993	-0.123	-0.307	-1.41	0.0598	-0.475	-0.628	-0.391
ATACCAAGGTGATCGTGAGGACGTTGATACTAAC	0.171	1.03	0.678	-0.134	-0.121	0.502	0.387	1.03	0.115	0.704	0.51	0.635	0.393	-0.27	0.264	2.96	1.97	0.714
CAGCCTAGGGCAGGGCCAGTATAGGAGGAACGTT	-0.842	-0.372	-2.01	-1.9	-1.39	-1.13	-0.815	-0.853	-0.656	0.716	0.0483	-0.0952	0.654	-1.36	-0.507	-0.901	-0.998	-0.621
TCTTATAGGTAAATGCTAGGTGAAAGTCCGATCT	3.93	2.62	1.31	1.13	1.1	0.946	0.588	1.4	1.65	0.769	0.569	0.602	0.586	1.88	0.669	1.52	0.924	0.694
CGAACTAGGTCCAGGACAGTGAATCTCCGCACGC	2.08	0.856	-0.489	-1.24	-0.302	-0.535	-0.312	-0.417	-0.0938	0.00636	-0.206	-0.326	-0.183	0.703	-0.387	0.749	0.778	0.133
GTACCAAGGTGAATAGGTCGTTCATGAGTAGGCG	1.96	2.71	0.421	-1.06	0.765	0.908	-0.0414	1.62	-0.236	2.12	1.96	2.67	1.47	0.154	1.99	1.78	0.565	0.67
TCTGCGAGGTCAGTTGGTCAGCTAACGAGCTGCC	1.99	3.25	2.02	0.235	1	2.88	0.146	2.68	-0.6	4.51	3.86	5	5.42	2.8	3.76	3.22	1.39	2.02
ACAGACAGGTGATGAAGGAAACTCAGGCTATCAT	-0.00583	0.186	0.678	0.42	0.36	-0.196	0.0696	0.162	0.228	0.275	0.24	0.168	0.36	-0.0618	0.38	0.154	0.0695	-0.33
CCGAGTAGGTTATGGGGCCTTCAGGCAACGGTGA	3.11	2.85	-0.856	-1.59	0.629	-0.268	-0.427	0.0801	0.0148	0.668	0.593	0.0658	0.0449	-0.932	0.358	0.547	0.292	0.0348
CGTCCAAGGTCAGAGAGGTCAGTGCATGCCGAGT	3.03	3.39	-0.458	-1.04	4.89	5.91	11.5	5.08	1.45	5.17	5.13	6.03	6.95	3.49	5.11	4.21	2.91	6.02
CCTGCTAGGTCAATGGTCAGTTAAAGCAGCTCGC	4.28	3.9	-0.811	-0.609	1.46	0.845	-0.135	1.69	-0.34	3.95	3.24	3.72	4.65	1.99	2.11	2.38	0.961	0.506
TCTGGTAGATCAATAGAGGTTAAGAAAGTGCGCT	1.4	0.577	0.241	0.106	0.418	3	0.367	1.75	0.0136	0.93	1.43	0.787	0.391	0.698	1.48	2.22	-0.138	0.435
